For 12 compounds, growth results are on record in PubChem BioAssay (NCI).

Assay in all cases: NCI-60 one-dose screen, 48 h (100 = growth as untreated, 0 = no growth, -100 = all killed)
The subject of one assay is NCI-H23 lung. As to conditions: 10 µM unless noted.
In the next assay the test system is NCI-H226 lung. As to conditions: 10 µM unless noted.
In another assay the test system is NCI-H322M lung. As to conditions: 10 µM unless noted.
In the next assay the test system is HOP-62 NSCLC. As to conditions: 10 µM unless noted.
The test system of another assay is HOP-92 NSCLC. As to conditions: 10 µM.
A further assay has as its system NCI-H522 lung. As to conditions: 10 µM.
In a further assay the test system is A549/ATCC NSCLC. The conditions noted are these: 10 µM unless noted.
For another assay, the system named is 786-0 renal. The conditions noted are these: 10 µM unless noted.
In the next assay the test system is COLO 205 colon. The conditions noted are these: 10 µM unless noted.
The test system of a further assay is NCI-H460 lung. As to conditions: 10 µM unless noted.

Where “and” joins values, the source holds several entries; their conditions need not be identical. Equal entries are not always repeated. About 83,000 compounds went through this panel and 20% of them were active in at least one assay; those are over-represented in the sample as a whole.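 Results are percent growth after 48 hours of single-concentration exposure. 100 means growth as in untreated cells, lower positive values show inhibition; negative values down to -100 show cell death.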 Unmarked numbers belong to inactive results. Calls of active or inactive are those of the source. Rule for the calls: active = growth percent below 10; inactive = the rest.

`CN1CNC(=O)NC1`: the growth in the assay on NCI-H23 lung is 106% and 99.9%; with NCI-H226 lung, 98.4% and 86.1%; in the assay with NCI-H322M lung, 120% and 92.3%; in the assay with HOP-62 NSCLC it was 108% and 103%; in the assay with HOP-92 NSCLC, 94.1% and 95.6%; in the assay on NCI-H522 lung it was 91.2% and 90%. The growth is 110% and 93.8% in the assay on A549/ATCC NSCLC; 108% and 112% in the assay on 786-0 renal; 110% and 121% in the assay with COLO 205 colon.
In the case of `Cc1cc(-c2cc(C)c(O)c(C)c2)cc(C)c1O`, the growth in the assay with NCI-H23 lung is 87.3%; in the assay on NCI-H226 lung, 96.2%; with NCI-H322M lung, 93.7%; in the assay with HOP-62 NSCLC it was 73.9%; in the assay on NCI-H460 lung it was 102%; in the assay on HOP-92 NSCLC, 77.1%. For the same compound, the results for the growth with NCI-H522 lung, in the assay on A549/ATCC NSCLC and with COLO 205 colon were 63.3%, 90.2% and 115%, respectively.
`Fc1ccc([I+]c2ccc(F)cc2)cc1`: the growth in the assay with NCI-H23 lung is 53.7%; with NCI-H226 lung, 71.8%; in the assay on NCI-H322M lung, 76.1%; in the assay on HOP-62 NSCLC, 78.7%; with HOP-92 NSCLC, 67.8%; in the assay on NCI-H522 lung it was 68.8%. In addition, the growth in the assay with A549/ATCC NSCLC is 80.9%.
With `NN1CCOC(c2ccccc2)C1` (centres undefined), the growth with NCI-H23 lung is 104%; in the assay with NCI-H226 lung, 99.4%; in the assay on NCI-H322M lung it was 97.7%; in the assay on HOP-62 NSCLC it was 99.6%; in the assay with NCI-H460 lung, 115%; in the assay with NCI-H522 lung it was 125%. In addition, the growth was 104% with A549/ATCC NSCLC, 103% in the assay on 786-0 renal and 107% in the assay with COLO 205 colon.
In the case of `OCCN1CCCCCCC1`, the growth in the assay with NCI-H23 lung is 105%; in the assay with NCI-H226 lung it was 93.8%; with NCI-H322M lung, 101%; with HOP-62 NSCLC, 99.5%; with HOP-92 NSCLC, 68%; in the assay with A549/ATCC NSCLC, 99%. Besides, the growth in the assay with 786-0 renal is 101%.
For `CC(=O)OCC1OC(OC(C)=O)C(OC(C)=O)C(OC(C)=O)C1OC(C)=O` (centres undefined), the growth with NCI-H23 lung is 107% and 95.6%; in the assay on NCI-H226 lung, 94.9% and 99.6%; in the assay with NCI-H322M lung it was 111% and 101%; in the assay with HOP-62 NSCLC, 83.4%; with NCI-H460 lung, 112% and 104%; in the assay on HOP-92 NSCLC, 102% and 98.9%. For the same compound, the growth in the assay with NCI-H522 lung was 103%; in the assay on A549/ATCC NSCLC, 103% and 96.6%; with 786-0 renal it was 102% and 106%; in the assay with COLO 205 colon it was 104% and 107%.
`Nc1cc(N)c(N)cc1N`: the growth is -66% (active) with NCI-H23 lung; 93.9% in the assay on NCI-H226 lung; 107% in the assay on NCI-H322M lung; 58.3% in the assay with HOP-62 NSCLC; 115% in the assay with HOP-92 NSCLC; -80.9% (active) in the assay on NCI-H522 lung. Besides, the growth was 88.1% with A549/ATCC NSCLC, 51.7% in the assay with 786-0 renal and 95.7% in the assay on COLO 205 colon.
For the compound `CCc1cc(C)cc(O)c1`, the growth is 107% in the assay with NCI-H23 lung; 99.4% in the assay with NCI-H226 lung; 105% in the assay with NCI-H322M lung; 106% in the assay with HOP-62 NSCLC; 110% with NCI-H460 lung; 91.7% in the assay with HOP-92 NSCLC. Besides, the growth in the assay with NCI-H522 lung is 90.1%; in the assay with A549/ATCC NSCLC, 108%; in the assay on 786-0 renal, 104%.
On to `O=c1n(CC2CO2)c(=O)n(CC2CO2)c(=O)n1CC1CO1` (centres undefined), for which the growth in the assay with NCI-H23 lung was 69.2%; with NCI-H226 lung, 80.1%; in the assay on NCI-H322M lung, 70.4%; with HOP-62 NSCLC, 57%; with HOP-92 NSCLC, 75.9%; in the assay on NCI-H522 lung, 45.1%. Further, the figures for the growth in the assay on A549/ATCC NSCLC and in the assay with 786-0 renal were 44.3% and 44.7%, respectively.
In the case of `Cc1cc(-c2ccc(N=Nc3ccc4c(S(=O)(=O)O)cc(S(=O)(=O)O)c(N)c4c3O)c(C)c2)ccc1N=Nc1ccc2c(S(=O)(=O)O)cc(S(=O)(=O)O)c(N)c2c1O`, the growth with NCI-H23 lung is 81.7%; in the assay with NCI-H226 lung, 89.2%; with NCI-H322M lung, 119%; in the assay on HOP-62 NSCLC, 95.7%; with HOP-92 NSCLC it was 67.1%; in the assay on NCI-H522 lung, 85.6%. In addition, the results for the growth in the assay on A549/ATCC NSCLC and with 786-0 renal were 92.7% and 101%, respectively.
For the compound `COc1ccc(Nc2ccc3ccccc3c2)cc1`, the growth in the assay on NCI-H23 lung was 81.5%; in the assay with NCI-H226 lung it was 81%; in the assay on HOP-62 NSCLC, 67.9%; in the assay on NCI-H460 lung, 94.1%; in the assay with 786-0 renal, 84.3%; with COLO 205 colon, 94%.
For `Brc1ccc(SSc2ccc(Br)cc2)cc1`, the growth in the assay with NCI-H23 lung was 72.5%; in the assay on NCI-H226 lung, 93.7%; in the assay on NCI-H322M lung it was 91.8%; in the assay with HOP-62 NSCLC, 75.3%; with HOP-92 NSCLC, 98.4%; in the assay with NCI-H522 lung it was 85.2%. In addition, the values for the growth with A549/ATCC NSCLC and in the assay on 786-0 renal were 66.7% and 59%, respectively.
